Source: PubChem BioAssay (NCI)
This is part of a sample that, as a whole, favours compounds with a hit. Of some 79,000 tested, about 15% had one in any assay. Activity calls are given as the source filed them. Cut-off read from the data, not from the text of the source: active = growth inhibition above about 70%; inactive = the rest.

How the values were obtained:
[1] = NCI Yeast Anticancer Drug Screen. Data for the wt1 strain (AID 149);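 note: 0% = growth of vehicle-treated wt1 cultures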; details: S. cerevisiae wt1 strain (SPY 50644) growth inhibition, active compounds read high
In short: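 Vehicle-normalised growth inhibition; strain wt1; compound exposure.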

[2] = NCI Yeast Anticancer Drug Screen. Data for the rad50EPP+ strain (AID 151);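 note: 0% = growth of vehicle-treated control cultures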; details: S. cerevisiae rad50 mutant strain, active compounds read high
In short: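 Yeast strain carrying rad50 alteration (rad50EPP+) exposed to compounds; growth inhibition measured relative to vehicle-treated controls.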

[3] = NCI Yeast Anticancer Drug Screen. Data for the mgt1 strain (AID 153); details: S. cerevisiae mgt1 mutant growth inhibition, active compounds read high
In short: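 Yeast mgt1 strain (DNA repair/cell-cycle alteration panel) exposed to compounds; growth inhibition measured relative to vehicle-treated controls.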

[4] = NCI Yeast Anticancer Drug Screen. Data for the rad50 strain (AID 155);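 note: 0% = growth of vehicle-only cultures of the same strain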; details: S. cerevisiae rad50 strain growth inhibition, active compounds read high
In short: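 A DNA repair-deficient yeast mutant serves as the test organism; compound-induced growth inhibition is calculated against vehicle-treated cells.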

[5] = NCI Yeast Anticancer Drug Screen. Data for the mec2-1 strain (AID 157); details: S. cerevisiae mec2-1 strain, active compounds read high
In short: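 mec2-1 yeast strain, carrying an alteration in DNA damage repair or cell cycle control, was exposed to compounds; growth inhibition was measured relative to vehicle-treated controls.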

[6] = NCI Yeast Anticancer Drug Screen. Data for the rad14 strain (AID 159);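 note: 0% = growth of vehicle-treated control cultures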; details: S. cerevisiae rad14 strain growth inhibition, active compounds read high
In short: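 Vehicle-treated cultures served as the baseline for growth inhibition of a DNA repair-mutant yeast strain exposed to each compound.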

[7] = NCI Yeast Anticancer Drug Screen. Data for the sgs1 mgt1 strain (AID 161);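 note: 0% = growth of cultures given vehicle only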; details: S. cerevisiae sgs1 mgt1 strain, active compounds read high
In short: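 Percent growth inhibition was derived by comparing compound-exposed mutant yeast with vehicle-exposed cultures. The strain carries alterations in DNA damage repair.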

[8] = NCI Yeast Anticancer Drug Screen. Data for the bub3 strain (AID 167); details: S. cerevisiae bub3 mutant strain, active compounds read high
In short: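 Inhibition values come from growth of compound-treated mutant yeast normalised to vehicle-treated controls.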

[9] = NCI Yeast Anticancer Drug Screen. Data for the wt2 strain (AID 169);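 note: 0% = growth of vehicle-treated yeast cultures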; details: S. cerevisiae wt2 strain growth inhibition, active compounds read high
In short: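 Yeast cells were exposed to test compounds, and growth inhibition was measured relative to vehicle-treated controls.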

[10] = NCI Yeast Anticancer Drug Screen. Data for the mlh1 strain (AID 171);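 note: 0% = growth of vehicle-treated control cultures of the same strain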; details: S. cerevisiae mlh1 strain growth inhibition, active compounds read high
In short: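 Yeast carrying a defined genetic alteration in DNA damage repair or cell cycle control were exposed to test compounds. Growth inhibition was measured relative to vehicle-treated controls.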

[11] = NCI Yeast Anticancer Drug Screen. Data for the sgs1 strain (AID 173);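 note: 0% = growth of vehicle-only control cultures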; details: S. cerevisiae sgs1 mutant, active compounds read high
In short: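 Yeast mutant strains carrying defined defects in DNA damage repair or cell cycle control were exposed to test compounds. Growth inhibition was scored against vehicle-treated controls.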

[12] = NCI Yeast Anticancer Drug Screen. Data for the rad18 strain (AID 177); details: S. cerevisiae rad18 mutant growth inhibition, active compounds read high
In short: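 Yeast carrying a defined DNA damage repair alteration were exposed to compounds. Growth inhibition was expressed relative to vehicle-treated controls.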

[13] = at 5.0 µM (retest, dose inferred, filed as 0.5)
[14] = at 50.0 µM (retest, dose inferred, filed as 5.0)

Measured: growth inhibition

NCC(O)CSCc1ccc(Cl)cc1 (configuration not stated)
inactive: [1]; at 1.2 µM -3% | [1]; at 3.7 µM -5% | [1]; at 11.0 µM -3% | [1]; at 33.0 µM -3% | [1]; at 100.0 µM 0% | [2]; at 1.2 µM -3% | [2]; at 3.7 µM -4% | [2]; at 11.0 µM 1% | [2]; at 33.0 µM -5% | [2]; at 100.0 µM -2% | [3]; at 1.2 µM -4% | [3]; at 3.7 µM -2% | [3]; at 11.0 µM -2% | [3]; at 33.0 µM 0% | [3]; at 100.0 µM 7% | [4]; at 1.2 µM -2% | [4]; at 3.7 µM 2% | [4]; [13] 5% | [4]; at 11.0 µM 2% | [4]; at 33.0 µM 7% | [4]; [14] 5% | [4]; at 50.0 µM 0.9% | [4]; at 100.0 µM 17% | [5]; at 1.2 µM -3% | [5]; at 3.7 µM -2% | [5]; [13] -14% | [5]; at 11.0 µM -2% | [5]; at 33.0 µM -2% | [5]; [14] 5% | [5]; at 50.0 µM 25.1% | [5]; at 100.0 µM 3% | [6]; at 1.2 µM -2% | [6]; at 3.7 µM -2% | [6]; at 11.0 µM 3% | [6]; at 33.0 µM 7% | [6]; at 100.0 µM 34% | [7]; [13] -7% | [7]; [14] 25% | [7]; at 50.0 µM 31% | [8]; at 1.2 µM -2% | [8]; at 3.7 µM -2% | [8]; [13] -13% | [8]; at 11.0 µM 1% | [8]; at 33.0 µM 20% | [8]; [14] 64% | [8]; at 100.0 µM 42% | [9]; at 1.2 µM -6% | [9]; at 3.7 µM -9% | [9]; at 11.0 µM -4% | [9]; at 33.0 µM 1% | [9]; at 100.0 µM -8% | [10]; at 1.2 µM -5% | [10]; at 3.7 µM -4% | [10]; at 11.0 µM -4% | [10]; at 33.0 µM -1% | [10]; at 100.0 µM 22% | [11]; at 1.2 µM -9% | [11]; at 3.7 µM 12% | [11]; at 11.0 µM -16% | [11]; at 33.0 µM 7% | [11]; at 100.0 µM 42% | [12]; at 1.2 µM -5% | [12]; at 3.7 µM -1% | [12]; at 11.0 µM 0% | [12]; at 33.0 µM -2% | [12]; at 100.0 µM 11%
active: [8]; at 50.0 µM 74.1%
